Many of the other results were omitted from the sample, so hits are more common in it than they were.
Anaer choline gr = inhibitors of anaerobic choline-dependent gram-negative bacterial growth; hit rate 0.2% among 55,000; calls only; Gram-negative bacterium anaerobic choline minimal medium, absorbance growth; stronger effect = lower value; call rule not given here
* hit, by the source's call; i = inactive; + = active, no number; ! = repeats disagree.

SMILES | Anaer choline gr
O=C(CCC1=NS(=O)(=O)c2ccccc2N1)NCc1ccc(F)cc1 | i
CCCN1CCc2nc(NC(=O)c3ccc(S(=O)(=O)N4CCc5ccccc5C4)cc3)sc2C1 | i
CCc1ccc(NC(=O)N(C)CCc2noc(-c3ccc(C)cc3)n2)cc1 | i
CN(C)c1cccc(-c2nn3c(CSc4ccccc4)nnc3s2)c1 | i
COC(=O)c1ccccc1NC(=O)Cn1c(=O)c(CNc2ccccc2)cc2ccc(OC)cc21 | i
COc1ccc(-c2nn3c(CSc4ccccc4)nnc3s2)cc1 | i
CCOC(=O)N1CCN(Cc2nc(-c3ccc(N4CCCC(C)C4)nc3)no2)CC1 (centres undefined) | i
CN1CCN(S(=O)(=O)c2cc(-c3ccc(=O)[nH]n3)ccc2Cl)CC1 | i
O=C(NCc1ccncc1)c1ccc2c(c1)CCN2S(=O)(=O)c1ccc(Cl)cc1 | i
CN1CCCC1CCOC(C)(c1ccccc1)c1ccc(Cl)cc1 (centres undefined) | +
CCc1cc(Cl)c(OC)c(C(=O)NCC2CCCN2CC)c1O (centres undefined) | i
O=C(CCC(=O)N1CC=C(c2c[nH]c3ccccc23)CC1)NCc1cccc(Cl)c1 | +
CC(C)(C)c1csc(-c2csc(S(=O)(=O)Nc3ccc(F)c(Cl)c3)c2)n1 | i
O=C(NCc1ccc2c(c1)OCO2)c1cc(-c2cccnc2)nc2ccc(Cl)cc12 | i
Cn1c(-c2nnc(SCC(=O)Nc3ccc4c(c3)OCO4)o2)cc2ccccc21 | i
CC(C)OC(=O)CCC/C=C\C[C@@H]1[C@@H](/C=C/[C@H](O)CCc2ccccc2)[C@H](O)C[C@@H]1O | +
Cc1nc(-n2nc(C)c(CC(=O)N3CCCC3)c2C)sc1C | i
Cc1ccc2nc(-c3ccccc3NC(=O)c3cccc(N(C)C)c3)ccc2c1 | i
CC(=O)C1C(=O)C=C(C)OC1=O (centres undefined) | i
CC1CCN(c2ccc(NC(=O)c3ccccc3Cl)c(C(=O)O)c2)CC1 | +
CCc1onc(C)c1C1CCCN1C(=O)c1cc(C(F)(F)F)nn1C (centres undefined) | i
COc1ccc(OC)c(CNC(=O)c2ccc3noc(-c4ccc(C)cc4)c3c2)c1 | i
O=C(CSc1nnc2n(CC3CCCO3)c(=O)c3sccc3n12)Nc1ccc2c(c1)OCO2 (centres undefined) | i
CN1C(=O)Cc2cc(S(=O)(=O)N3CCC(c4nnc(C(=O)Nc5ccccc5)s4)CC3)ccc21 | i
CCCCN(C)c1ccc(NC(=O)c2ccccc2Cl)c(C(=O)O)c1 | +
SMILES | Anaer choline gr
Cn1c(=O)c2c(nc3n(Cc4ccc(F)cc4)c(-c4ccc(Cl)cc4)cn23)n(C)c1=O | i
Cn1ncc2c(NCc3ccc(F)cc3)nc(N3CCCC3)nc21 | i
O=C(NCc1ccnc(N2CCCCC2)c1)Nc1ccc(F)c(Cl)c1 | +
O=c1[nH]cnc2c1ncn2C1O[C@H](CO)[C@@H](O)[C@H]1O (some centres undefined) | i
Cc1ccc(C(=O)N2CCCC2c2cc(C)on2)cc1 (centres undefined) | i
COC(=O)c1ccc(C(=O)Nc2sc3c(c2-c2nc4ccccc4s2)CCN(C(C)C)C3)cc1 | i
C#CCOc1ccc(C2CC(=O)Nc3c2c(C)nn3-c2nc3ccc(OC)cc3s2)cc1OC (centres undefined) | i
O=C(Cn1c(=O)c2cccnc2n(-c2ccccc2)c1=O)Nc1cc(F)ccc1F | i
O=C(CC1CCCC1)N1CCN(Cc2noc(-c3ccccc3)n2)CC1 | i
O=C1Nc2cc(S(=O)(=O)Nc3cccc(Cl)c3)ccc2SCC1CC(=O)N1CCCC1 (centres undefined) | i
O=C(CSc1nnc2ccc(-c3ccccc3)nn12)NCCc1ccccc1 | i
CCCC(=O)N(c1ccc2oc(C)c(C(=O)OC)c2c1)S(=O)(=O)c1ccc(CC)cc1 | i
CC1=C(C(=O)Nc2ccc(C(=O)NCCCN3CCC(N4CCCCC4)CC3)cc2)SCCO1 | i
O=C(Nc1cnn(-c2ncc(N3CCCC3)cn2)c1)C1CCC1 | +
O=C1CCCc2c1cc(C(=O)NCc1ccc3c(c1)OCO3)c(=O)n2-c1ccc(F)cc1 | i
NC(N)=NC(=O)Cc1c(Cl)cccc1Cl | i
O=C(Cn1c(=O)n(Cc2ccccc2)c(=O)c2ccccc21)NCCC1=CCCCC1 | i
COc1ccc(NC(=O)c2nnc(C3CCN(C(=O)c4ccccc4F)CC3)s2)cc1 | i
CC(C)NC(=O)c1ccc(-c2nc3cc(NS(=O)(=O)c4cc(F)cc(F)c4)ccc3n2C)cc1 | i
Cc1cc(C)cc(NC(=O)Nc2cc3c(cc2N2CCCC2)n(C)c(=O)n3C)c1 | i
CCc1noc2nc(CCC(=O)NC(C)CC)nc(N3CCCCC3)c12 (centres undefined) | i
CCOc1ccc(S(=O)(=O)N2CCCC2c2nc(-c3ccc(Cl)cc3)no2)cc1 (centres undefined) | i
Cc1cc(N2CCC(C)CC2)nc2ccc(NC(=O)CCC(=O)N3CCCCC3C)cc12 (centres undefined) | i
CN1CCN(CCc2ccc(Cl)c(Cl)c2)CC1 | +
Cc1nc(OCC(=O)Nc2ccc(F)cc2F)c2ccccc2n1 | +
